From PubChem
Rows were chosen to be rich in hits. Some 11% of all compounds tested hit in one or more screens of this group.
JMJD2A Tudor: JMJD2A Tudor domain (human) inhibition; Potency, µM (top dose mostly 114 µM), most hits filed as inhibitors; AID 504339; AlphaScreen JMJD2A-Tudor / H3K4me3 peptide binding; 4.4% of 390,000 active; also: nearly all actives have a fitted effect of over 50% in size
HP1b binding inh: inhibitors of HP1-beta chromodomain binding to methylated histone tails | P83916 | AlphaScreen HP1-beta / biotin-H3K9me3 peptide binding | Potency, µM (titrated, usually from 114 µM), usual class: inhibitors | 0.56% of 390,000 active | AID 540317; also: nearly all actives have a fitted effect of over 70% in size
Target sequence (P83916 whole entry, looked up): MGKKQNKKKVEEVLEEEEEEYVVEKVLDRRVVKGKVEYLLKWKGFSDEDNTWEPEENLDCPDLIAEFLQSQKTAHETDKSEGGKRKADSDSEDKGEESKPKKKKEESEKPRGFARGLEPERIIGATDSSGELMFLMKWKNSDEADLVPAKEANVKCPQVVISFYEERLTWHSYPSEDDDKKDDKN
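AlphaScreen: HP1-beta (50 nM) preformed 30 min with biotin-H3(1-18)K9me3 peptide (50 nM) in PBS pH 7.4, 0.01% Tween-20. Compound added for 30 min at RT, then streptavidin donor/nickel chelate acceptor beads (10 ug/mL) for 30 min.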
BAZ2B inh: inhibitors of human BAZ2B bromodomain | Q9UIF8 | AlphaScreen BAZ2B-H3K14Ac peptide displacement | Potency, µM (series often up to 114 µM), hits mostly inhibitors | 4.4% of 360,000 active | AID 504333; also: nearly all actives have a fitted effect of over 60% in size
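BAZ2B 50 nM plus b-H3(5-23)K14Ac 50 nM, PBS pH 7.4/0.01% Tween-20, 30 min RT; compound added (max 110 uM), 30 min RT; streptavidin donor/Ni-chelate acceptor beads 10 ug/mL final, 20 min dark; AlphaScreen read.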
L3MBTL1 inh: L3MBTL1 (human) inhibition. Q9Y468. AlphaScreen L3MBTL1–H3K9me1 peptide binding. Potency, µM (series often up to 57.1 µM), usual class: inhibitors. 0.66% of 230,000 active. AID 485360; also: nearly all actives have a fitted effect of over 60% in size
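Read-out is AlphaScreen signal from streptavidin donor and nickel chelate acceptor beads (10 ug/mL final each) bridging L3MBTL1 (50 nM) and biotinylated K9-monomethylated H3(1-15) peptide (75 nM), after 30 min compound exposure at room temperature.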
G9a block: blocks human histone lysine methyltransferase G9a. Q96KQ7. AID 504332. Potency, µM (titrated, usually from 102 µM), most hits filed as inhibitors. 8.8% of 350,000 active. G9a H3K9 monomethylation, AlphaScreen, 2 h; also: nearly all actives have a fitted effect of over 75% in size
Target sequence (Q96KQ7 913-1193 limits assumed): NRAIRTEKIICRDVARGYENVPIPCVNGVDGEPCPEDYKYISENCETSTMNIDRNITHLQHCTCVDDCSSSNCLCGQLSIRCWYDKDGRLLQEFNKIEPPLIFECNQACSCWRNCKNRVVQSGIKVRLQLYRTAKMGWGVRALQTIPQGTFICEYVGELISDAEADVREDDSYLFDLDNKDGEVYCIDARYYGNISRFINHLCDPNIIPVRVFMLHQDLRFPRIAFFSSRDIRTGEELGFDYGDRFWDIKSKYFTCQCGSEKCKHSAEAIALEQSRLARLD
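G9a (20 nM) was preincubated 15 min with compound, then reacted 2 h at room temperature with 500 nM biotin-H3K9 peptide and 20 µM SAM. Monomethyl-H3K9 detected by AlphaScreen using anti-H3K9me1 antibody.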
A number is an active result; - = inactive; ? = inconclusive; . = no result shown; [ ] = another dose, or the depositor's remark. Calls follow the shape of the dose curve; as a rule, active = well fitted inhibition curve with a large enough effect; inconclusive = small, poorly fitted or top-dose-only effect; inactive = no such curve, though single readings can be large or run the other way.

SMILES	JMJD2A Tudor	HP1b binding inh	BAZ2B inh	L3MBTL1 inh	G9a block
Cn1nc(C(=O)NCc2ccc(F)cc2)c2c1-c1ccccc1SC2	28.2µM	?	10µM	.	14.1µM
O=C(NCc1ccccc1)/C(=C/c1ccccc1)NC(=O)c1ccco1	-	-	-	.	-
CCCc1cc(-c2[nH]ncc2-c2ccc3c(c2)OCCCO3)c(O)cc1O	40µM	-	?	-	-[12.7 µM]
CC(=O)c1ccc(C(=O)Nc2sc3c(c2C(N)=O)CCN(Cc2ccccc2)C3)cc1	.	.	-	-	?
CCOC(=O)c1cc(-c2ccccc2)n(CCC(=O)NCCc2ccccc2)c1C	?	?	?	.	-
Cn1ncc(Cl)c1C(=O)N1CCN(S(=O)(=O)c2ccc(Cl)s2)CC1	-	-	-	.	-
CC1(C)CO[C@@H](CC(=O)O)CN1	.	.	.	.	-
C1CCc2c(nnc3c2-c2nonc2CC3)C1	-	-	-	?	31.6µM
C#CC[N+]1(CC#Cc2ccc(C#CC[N+]3(CC#C)CCOCC3)cc2)CCOCC1	-	-	-	-	8.91µM
COc1cccc(/C=N/NC(=O)c2c(-c3ccccc3)noc2C)c1O	?	-	45µM	-	-
CCOC(=O)Cn1c(=O)oc2cc(S(=O)(=O)N3CCC(C(=O)OCC)CC3)ccc21	-	-	-	.	-
COc1ccccc1-c1nnc(C2CCN(S(=O)(=O)c3ccc(CC(C)C)cc3)CC2)o1	-	-	-	.	-
CC(C)Nc1nnc(SCC(=O)c2c(N)n(Cc3ccccc3)c(=O)n(C)c2=O)s1	-	-	-	-	-
COCCN(C(=O)CSc1nc2ccccc2c(=O)n1CC(C)C)c1c(N)n(Cc2ccccc2)c(=O)[nH]c1=O	-	-	-	.	?
CS(=O)(=O)N1CCC(Oc2cccc(C(=O)NCCCC3CCCC3)c2)CC1	-	-	.	.	.
COCCN1C(=O)C(O)=C(C(=O)c2cccs2)C1c1ccccc1 (centres undefined)	-	-	-	-	17.8µM
COc1cccc(-n2c(C)c3c(OC)cccc(=O)c3c2C)c1	?	-	56µM	-	?
Cc1nn(-c2ccc3nnc(C)n3n2)c(C)c1CCC(=O)Nc1ccc(OC(F)(F)F)cc1	-	-	-	.	-
COc1cccc(CNC(=O)c2cc3c(s2)-c2c(C)cccc2OC3)c1	-	-	-	.	-
CC(C)(C)c1ccc(OCCC(=O)OCC(=O)Nc2ccc(N3CCOCC3)cc2)cc1	-	-	-	-	44.7µM
O=C(/C=C/c1ccc(-c2ccc(F)cc2)o1)N1CCCC1	-	-	-	.	45µM
CC(=O)c1cccc(NC(=S)Nc2ccc(F)cc2)c1	-	-	-	-	50µM
COc1ccc(/C=C(\NC(=O)c2ccco2)C(=O)NCCc2nc3ccccc3[nH]2)cc1	-	-	-	-	.
CC[C@@]1(c2ccccc2)C(=O)N(C(=O)OC)N1C(=O)OC	-	-	-	-	28.2µM
Brc1cccc(CN2CCCCCC2)c1	20µM	?	?	-	25µM
SMILES	JMJD2A Tudor	HP1b binding inh	BAZ2B inh	L3MBTL1 inh	G9a block
CCOC(=O)c1c(C)oc2ncnc(N3CCN(c4cccc(Cl)c4)CC3)c12	-	-	-	.	-
Cc1cccn2c(=O)cc(COc3ccc(NC(=O)c4cccc(F)c4)cc3)nc12	-	-	-	.	-
O=C(O)c1ccccc1NCc1cccnc1	-	-	.	.	.
COc1ccc(-n2nnnc2SC(C)C(=O)NCC(=O)Nc2ccc(F)c(F)c2F)cc1 (centres undefined)	-	-	-	-	40µM
N#Cc1c(SCC(N)=O)nc2c(c1-c1ccncc1)CCCC2	?	-	-	-	40µM
O=C(NCc1ccco1)c1cnn2c1NC(c1ccccc1)CC2C(F)(F)F (centres undefined)	?	-	-	-	-[12.7 µM]
Cc1oc(C)c2c(=O)cc(-c3ccc4c(c3)OCO4)cc(OC(=O)c3ccccc3Br)c12	?	-	?	.	13µM
COc1ccc(C(=O)CC(=O)c2ccccc2O)cc1	-	-	-	-[2.29 µM]	-[0.501 µM]
COc1ccccc1C(=O)N1CCN(c2cccc(C(F)(F)F)c2)CC1	-	-	-	-	?
CN(C1CCCCC1)S(=O)(=O)c1ccc2c(c1)c(=O)c(C(=O)N1CCN(c3ccccc3)CC1)cn2C	-	-	.	.	-
Cc1onc(-c2ccccc2)c1C(O)c1ccc(F)cc1 (centres undefined)	-	-	-	.	-
Oc1c(Br)cc(/C=N/n2c(-c3ccccc3)n[nH]c2=S)cc1Br	3.2µM	-	?	-	1.3µM
CC(=O)Oc1cc(C(=O)OCC(=O)NC23CC4CC(CC(C4)C2)C3)cc(OC(C)=O)c1OC(C)=O	3.55µM	?	.	.	.
COc1ccc(CNC(=O)c2ccc3c(c2)nc2n3CCC(C)C2)c(OC)c1 (centres undefined)	-	-	-	.	-
O=C(CSc1ccccc1C(=O)O)NC1CCCCCCC1	-	-	-	.	-
COC(=O)c1cc(CN2C(=O)c3ccccc3C2=O)c(O)c([N+](=O)[O-])c1	-	-	56µM	.	-
CCN1CCN(c2ncnc3c2nnn3Cc2ccccc2)CC1	-	-	-	-	39.8µM
O=C(O)CSc1ccccc1C(=O)O	-	-	-	.	45µM
O=C(N/N=C/c1ccc(O)cc1)c1cccc(N/N=C/c2ccc(O)cc2)c1	-[11.4 µM]	-	-	-	10µM
CC(C)(c1ccc(O)c([N+](=O)[O-])c1)c1ccc(O)c([N+](=O)[O-])c1	56µM	?	.	.	.
Cc1cc(C(=O)CSc2nnc(N)s2)c(C)n1C1CC1	-	-	-	-	50µM
Oc1ccc(Nc2nc(-c3ccccc3O)nc3ccccc23)cc1	?	-	?	.	50µM
CC(C)Cn1c(-c2nn(C)cc2Cl)n[nH]c1=S	8.9µM	-	-	-	10µM
COCCNCc1cc(C)n(-c2cc(S(=O)(=O)N3CCOCC3)ccc2N2CCCC2)c1C	5.01µM	-	.	.	.
O=C(CSc1cnc2ccccc2n1)c1ccc(F)cc1	-	-	-	-	7.1µM
SMILES	JMJD2A Tudor	HP1b binding inh	BAZ2B inh	L3MBTL1 inh	G9a block
C#CCOCCOCCOCCNc1nc(N2CCN(C(=O)[C@H](Cc3cc4ccccc4[nH]3)n3cc([C@@H](N)CC(C)C)nn3)CC2)nc(N2CCN(C(=O)[C@H](Cc3cc4ccccc4[nH]3)n3cc([C@@H](N)CC(C)C)nn3)CC2)n1	45µM	?	45µM	?	?
CC(=O)Nc1ccc(S(=O)(=O)NC2(C(F)(F)F)NC(=O)N(CCc3ccc(F)cc3)C2=O)cc1 (centres undefined)	-	-	-	.	-
COc1ccc(Cl)cc1-c1nc(-c2ccc(NC(=O)c3ccncc3)cc2)no1	-	-	.	.	.
CC(C)OC(=O)Cn1c(-c2ccccc2)c(-c2ccccc2)nnc1=O	-	-	-	.	.
COc1ccc(CC(=O)Nc2sc3c(c2C(=O)Nc2ccc(C)cc2)CCCCC3)cc1	56µM	-	56µM	.	10µM
Cc1nc2nc(SCC(=O)c3ccc([N+](=O)[O-])cc3)[nH]c2cc1Br	?	-	-	-	20µM
O=C(Cc1c[nH]c2ccccc12)Nc1nc2ccccc2[nH]1	?	-	-	-	79.4µM
O=c1c(CN2CCN(c3ccccn3)CC2)coc2ccccc12	22µM	?	79µM	-	?
CCn1c(C(=O)NCc2ccc(C)cc2)cc2sc(Cl)cc21	-	-	-	.	-
N#Cc1c(SCc2ccccc2)sc(C(=O)c2ccccc2)c1N	-	-	-	.	11.2µM
O=C(COc1ccccc1)NNC(=S)NC(=O)c1ccccc1	17.8µM	-	.	-	2.24µM
